Test results reported in PubChem BioAssay (Tox21).
Results filed as inconclusive are left out. A call without a number means that no potency is given here. A structure can be active in one record and inactive in another. Activity calls are given as the source filed them. Unless noted, calls follow the shape of the full dose curve.

Tests used:
[1] = Nuclear factor erythroid 2-related factor 2/antioxidant responsive element (Nrf2/ARE) small molecule agonists: qHTS cell viability counter screen in human keratinocytes (AID 1919968; active = well fitted curve in the direction sought with a large enough effect in the repeat runs; an effect the other way counts as inactive or inconclusive; also: nearly all actives have a fitted effect of over 55% in size)
Procedure, shortened: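 In human HaCaT keratinocytes stably expressing an ARE-driven luciferase, compound exposure lasted 23 h at 37 C under 5% CO2. Viable cells are quantified with a protease-based fluorogenic reagent (CellTiter-Fluor) read 1 h after addition.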

[2] = Nuclear factor erythroid 2-related factor 2/antioxidant responsive element (Nrf2/ARE) small molecule agonists: luciferase reporter gene qHTS assay in human keratinocytes (AID 1919969); also: nearly all actives have a fitted effect of over 35% in size
[3] = biological target: Gonadotropin-releasing hormone receptor (Homo sapiens) (UniProt P30968); test: Human gonadotropin-releasing hormone receptor (GnRHR) small molecule agonists, calcium flux assay in GnRHR-HEK293 cells (AID 1920063); also: nearly all actives have a fitted effect of over 35% in size
Chain of Gonadotropin-releasing hormone receptor (Homo sapiens) (P30968 whole entry, looked up): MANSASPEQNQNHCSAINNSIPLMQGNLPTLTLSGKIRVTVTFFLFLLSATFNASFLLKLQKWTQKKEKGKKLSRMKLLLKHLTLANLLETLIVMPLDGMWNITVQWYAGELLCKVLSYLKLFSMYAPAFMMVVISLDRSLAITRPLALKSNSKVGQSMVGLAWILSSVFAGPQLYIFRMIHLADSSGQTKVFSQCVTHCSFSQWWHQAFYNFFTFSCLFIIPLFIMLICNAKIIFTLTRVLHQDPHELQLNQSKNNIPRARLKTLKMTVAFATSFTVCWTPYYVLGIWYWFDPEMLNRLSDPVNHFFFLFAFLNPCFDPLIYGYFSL
Procedure, shortened: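 Intracellular calcium rise is the read-out: engineered human GnRHR HEK293 cells, dye-loaded, are exposed to DMSO-dissolved compounds and fluorescence at Ex/Em 480/540 is tracked for 3 min.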

[4] = biological target: KiSS-1 receptor (Homo sapiens) (UniProt Q969F8); test: Human kisspeptin (KISS1R) small molecule agonists, calcium flux assay in KISS1R-HEK293 cells (AID 1920064; active = well fitted curve in the direction sought with a large enough effect in the repeat runs; an effect the other way counts as inactive or inconclusive)
Chain of KiSS-1 receptor (Homo sapiens) (Q969F8 whole entry, looked up): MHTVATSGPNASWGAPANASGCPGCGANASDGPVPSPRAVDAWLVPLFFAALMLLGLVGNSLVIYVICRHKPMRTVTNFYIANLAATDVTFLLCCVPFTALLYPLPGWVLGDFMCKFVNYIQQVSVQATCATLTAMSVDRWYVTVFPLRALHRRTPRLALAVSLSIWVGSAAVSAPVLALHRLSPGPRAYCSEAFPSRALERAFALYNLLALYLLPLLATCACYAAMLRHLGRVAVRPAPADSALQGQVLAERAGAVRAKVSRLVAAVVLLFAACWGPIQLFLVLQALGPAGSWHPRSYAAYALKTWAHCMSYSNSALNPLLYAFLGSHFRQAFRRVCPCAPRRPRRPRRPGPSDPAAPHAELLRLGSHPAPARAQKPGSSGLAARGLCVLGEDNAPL
Procedure, shortened: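 Concentration-response testing used 15 concentrations in triplicate on human KISS1R-expressing HEK293 cells. Calcium-dependent fluorescence (Ex/Em 480/540) was followed kinetically for 3 min after compound transfer.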

[5] = G protein-coupled receptor (GPCR) small molecule agonists, calcium flux assay: HEK293 wild type cell line counter screen (AID 1920065)
Procedure, shortened: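 Fluorescence intensity signals activation. After overnight (18 h) culture and a 1 h calcium dye load at 37 C, compounds are added by pin tool and the plate read at 480/540 nm for 3 min in 1 s steps.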

[6] = p53 small molecule agonists, cell-based qHTS assay with human liver microsomes (AID 1963577);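 also: p53 response element beta-lactamase reporter cells with liver microsomes plus NADPH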
Procedure, shortened: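 With metabolic activation: human liver microsomes (0.5 mg/mL final) plus NADPH (0.5 mg/mL final) added alongside compounds to p53RE-bla cells; 16 h 37 C exposure; beta-lactamase read by LiveBLAzer fluorescence.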

[7] = p53 small molecule agonists, cell-based qHTS assay with rat liver microsomes (AID 1963578)
Procedure, shortened: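 Metabolic activation by rat liver microsomes and NADPH, each 0.5 mg/mL final, added right after compounds to p53RE-bla reporter cells (4,000/well, plated 5 h earlier). 16 h at 37 C, then LiveBLAzer substrate for 2 h at room temperature in the dark; fluorescence read-out.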

[8] = p53 small molecule agonists, cell-based qHTS assay with human liver microsomes: qHTS cell viability counter screen (AID 1963579); also: nearly all actives have a fitted effect of over 45% in size
Procedure, shortened: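 Metabolic activation used human liver microsomes and NADPH, both 0.5 mg/mL final, over 16 hours at 37 C on p53RE-bla cells (4,000/well). Cytotoxicity measured by CellTiter-Glo luminescence, 30 min at room temperature.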

[9] = p53 small molecule agonists, cell-based qHTS assay with rat liver microsomes: qHTS cell viability counter screen (AID 1963580); also: nearly all actives have a fitted effect of over 45% in size
Procedure, shortened: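 After the beta-lactamase ratio was read, CellTiter-Glo was added to the same wells and luminescence measured at 30 min; cells had been treated 16 h at 37 C with compounds, rat liver microsomes and NADPH (0.5 mg/mL final each).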

[10] = p53 small molecule agonists, cell-based qHTS assay: qHTS cell viability counter screen (AID 1963581); also: nearly all actives have a fitted effect of over 45% in size
Procedure, shortened: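 Luminescence from CellTiter-Glo, reflecting ATP content, serves as the cytotoxicity measure; it is taken after the 2 h reporter substrate step in HCT-116 p53RE-bla cells dosed for 16 h at 37 C.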

[11] = p53 small molecule agonists, cell-based qHTS assay (AID 1963582; active = well fitted activation curve with a large enough effect in the signal ratio in the repeat runs, not every such curve was filed as active; the % refers to the signal ratio)
Procedure, shortened: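 After plating, p53RE-bla cells sat 5 h in the incubator; compounds or DMSO vehicle were pinned in; a 16 h incubation at 37 C followed; FRET substrate was added and, 2 h later at RT, fluorescence was measured.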

[12] = biological target: 5-hydroxytryptamine receptor 2A (Homo sapiens) (UniProt P28223); test: 5-hydroxytryptamine receptor 2A (HTR2A) small molecule antagonists, cell-based qHTS assay (AID 1963586); also: nearly all actives have a fitted effect of over 45% in size
Chain of 5-hydroxytryptamine receptor 2A (Homo sapiens) (P28223 whole entry, looked up): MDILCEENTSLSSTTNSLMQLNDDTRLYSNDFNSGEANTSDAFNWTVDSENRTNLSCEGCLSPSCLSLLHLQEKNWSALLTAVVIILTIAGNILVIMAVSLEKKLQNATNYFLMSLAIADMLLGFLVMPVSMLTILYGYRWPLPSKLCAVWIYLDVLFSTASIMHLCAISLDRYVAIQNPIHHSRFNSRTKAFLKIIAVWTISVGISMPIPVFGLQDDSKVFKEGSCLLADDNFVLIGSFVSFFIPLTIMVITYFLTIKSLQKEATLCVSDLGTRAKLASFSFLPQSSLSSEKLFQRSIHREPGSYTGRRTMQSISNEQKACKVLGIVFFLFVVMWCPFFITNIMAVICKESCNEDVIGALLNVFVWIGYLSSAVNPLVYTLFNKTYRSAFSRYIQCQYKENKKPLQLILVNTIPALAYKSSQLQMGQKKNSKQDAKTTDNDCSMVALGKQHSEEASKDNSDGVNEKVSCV
Procedure, shortened: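 CHO cells stably expressing human HTR2A were plated for 18 h at 37 C, then loaded with calcium dye for 1 h. Compounds were preincubated 5 min at room temperature before DOI (4 nM solution) was added. Kinetic fluorescence was read for 3 min.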

[13] = biological target: 5-hydroxytryptamine receptor 2A (Homo sapiens) (UniProt P28223); test: 5-hydroxytryptamine receptor 2A (HTR2A) small molecule agonists, cell-based qHTS assay (AID 1963587); also: nearly all actives have a fitted effect of over 30% in size; also: potency is read from the fitted curve at half-maximal effect
Procedure, shortened: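 CHO cells stably expressing human HTR2A, plated 18 h, loaded with calcium dye 1 h at 37 C. Agonist mode: compounds added and intracellular calcium fluorescence recorded kinetically for 2 min at 1 sec intervals.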

[14] = biological target: Muscarinic acetylcholine receptor M1 (Homo sapiens) (UniProt P11229); test: Cholinergic receptor muscarinic 1 (CHRM1) small molecule antagonists, cell-based qHTS assay (AID 1963588); also: nearly all actives have a fitted effect of over 40% in size
Chain of Muscarinic acetylcholine receptor M1 (Homo sapiens) (P11229 whole entry, looked up): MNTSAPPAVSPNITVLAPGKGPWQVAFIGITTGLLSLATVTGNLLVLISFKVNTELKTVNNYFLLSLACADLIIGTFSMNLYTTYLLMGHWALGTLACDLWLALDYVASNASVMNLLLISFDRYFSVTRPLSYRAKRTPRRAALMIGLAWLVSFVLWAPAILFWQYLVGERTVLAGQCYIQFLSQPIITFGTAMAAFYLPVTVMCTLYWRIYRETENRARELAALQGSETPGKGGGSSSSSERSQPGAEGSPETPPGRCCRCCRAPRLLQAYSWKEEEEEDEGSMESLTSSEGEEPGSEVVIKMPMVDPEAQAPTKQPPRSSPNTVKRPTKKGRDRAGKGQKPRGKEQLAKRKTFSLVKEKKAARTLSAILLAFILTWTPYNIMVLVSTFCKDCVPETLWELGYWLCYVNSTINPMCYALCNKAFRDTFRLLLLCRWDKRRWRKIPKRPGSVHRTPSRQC
Procedure, shortened: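 Compounds were tested at 15 concentrations in three independent runs. Dye-loaded CHRM1-CHO cells were exposed 5 min at room temperature before stimulation by acetylcholine added at 50nM. Intracellular calcium was read kinetically on FDSS for 3 min.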

[15] = biological target: Muscarinic acetylcholine receptor M1 (Homo sapiens) (UniProt P11229); test: Cholinergic receptor muscarinic 1 (CHRM1) small molecule agonists, cell-based qHTS assay (AID 1963589); also: nearly all actives have a fitted effect of over 35% in size
Procedure, shortened: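 Fluorescent calcium dye reports M1 activation in stably transfected CHO cells. Compounds, 15 concentrations, added after 1 h dye loading at 37 C; kinetic reading at 1 sec intervals.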

[16] = cAMP Responsive Elements (CRE) small molecule agonists, cell-based qHTS assay (AID 1963590)
Procedure, shortened: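 Compound exposure lasted 3 h at 37 C/5% CO2 in CRE-bla HEK 293T cells grown in assay medium with 10% dialyzed FBS and 25 mM HEPES. Reporter signal came from LiveBLAzer B/G FRET substrate, 2 h, room temperature.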

[17] = cAMP Responsive Elements (CRE) small molecule antagonists, cell-based qHTS assay (AID 1963591; active = well fitted inhibition curve with a large enough effect in the signal ratio in the repeat runs, not every such curve was filed as active; the % refers to the signal ratio)
Procedure, shortened: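 Stimulation used NKH477 at a final 0.25 uM for 3 h in compound-treated CRE-bla HEK293T cells, seeded 18 h beforehand. Reporter activity was measured with LiveBLAzer B/G FRET substrate after 2 h at room temperature.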

[18] = biological target: Beta-2 adrenergic receptor (Homo sapiens) (UniProt P07550); test: Adrenergic beta2 receptor (ADRB2) small molecule antagonists, cell-based qHTS assay (AID 1963592); also: series mostly up to about 92 µM; nearly all actives have a fitted effect of over 50% in size
Chain of Beta-2 adrenergic receptor (Homo sapiens) (P07550 whole entry, looked up): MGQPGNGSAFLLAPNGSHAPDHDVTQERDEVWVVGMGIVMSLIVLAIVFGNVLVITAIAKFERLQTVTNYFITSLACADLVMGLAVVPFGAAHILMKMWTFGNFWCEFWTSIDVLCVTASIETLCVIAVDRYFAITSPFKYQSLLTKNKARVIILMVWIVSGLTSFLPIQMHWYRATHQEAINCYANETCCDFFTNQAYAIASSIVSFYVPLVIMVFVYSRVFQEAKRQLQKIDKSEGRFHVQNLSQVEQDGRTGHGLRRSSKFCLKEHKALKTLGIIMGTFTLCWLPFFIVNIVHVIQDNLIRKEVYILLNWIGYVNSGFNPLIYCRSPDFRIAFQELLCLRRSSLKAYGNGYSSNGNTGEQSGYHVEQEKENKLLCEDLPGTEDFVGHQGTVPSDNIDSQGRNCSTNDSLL
Procedure, shortened: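 Assay format: CHO-ADRB2 cells, 18-20hr seeding at 37C/5% CO2, then compound plus 1nM isoproterenol agonist mix for 0.5hr RT. Homogeneous time-resolved fluorescence cAMP detection after 1hr, expressed as 665/615 nm ratio.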

[19] = biological target: D(2) dopamine receptor (Homo sapiens) (UniProt P14416); test: Dopamine D2 receptor (DRD2) small molecule agonists, cell-based qHTS assay (AID 1963594); also: nearly all actives have a fitted effect of over 35% in size
Chain of D(2) dopamine receptor (Homo sapiens) (P14416 whole entry, looked up): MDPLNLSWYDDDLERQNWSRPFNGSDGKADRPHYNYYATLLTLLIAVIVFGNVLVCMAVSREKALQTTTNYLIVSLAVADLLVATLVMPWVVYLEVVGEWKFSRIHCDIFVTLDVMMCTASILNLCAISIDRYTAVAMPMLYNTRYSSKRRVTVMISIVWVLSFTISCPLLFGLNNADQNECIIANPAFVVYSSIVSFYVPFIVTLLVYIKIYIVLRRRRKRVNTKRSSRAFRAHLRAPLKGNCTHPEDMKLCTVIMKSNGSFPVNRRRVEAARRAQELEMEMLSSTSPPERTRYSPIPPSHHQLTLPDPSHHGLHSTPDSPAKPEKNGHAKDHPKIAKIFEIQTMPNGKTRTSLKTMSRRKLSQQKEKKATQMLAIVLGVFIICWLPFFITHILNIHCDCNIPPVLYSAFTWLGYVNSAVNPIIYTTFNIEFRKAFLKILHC
Procedure, shortened: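 HEK293 cells stably expressing human DRD2, pre-treated with PDE inhibitor Ro20-1724 (0.1 mM final) and compound 10 min at room temperature, then stimulated with NKH477 (200nM […]) for 30 min. cAMP read by HTRF (665/620 nm).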

[20] = biological target: D(2) dopamine receptor (Homo sapiens) (UniProt P14416); test: Dopamine D2 receptor (DRD2) small molecule antagonists, cell-based qHTS assay (AID 1963595; active = well fitted inhibition curve with a large enough effect in the signal ratio in the repeat runs, with a control signal flat; the % refers to the signal ratio)
Procedure, shortened: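 Antagonist mode in DRD2-HEK293 cells: after compound addition with 0.1 mM Ro20-1724, cells received quinpirole (12 nM) and NKH477 (200 nM) for 30 min at room temperature; HTRF cAMP read after 1 h detection.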

O=S1(=O)CC=CC1
Potency [1]: inactive | Potency [2]: inactive | Potency [3]: inactive | Potency [4]: inactive | Potency [5]: inactive | Potency [6]: inactive | Potency [7]: inactive | Potency [8]: inactive | Potency [9]: inactive | Potency [10]: inactive | Potency [11]: inactive | Potency [12]: inactive | Potency [13]: 37.6 µM (active) and inactive | Potency [14]: inactive | Potency [15]: inactive | Potency [16]: inactive | Potency [17]: inactive | Potency [18]: inactive | Potency [19]: inactive | Potency [20]: inactive

CC1(C)OC(=O)NC1=O
Potency [1]: inactive | Potency [2]: inactive | Potency [3]: inactive | Potency [4]: inactive | Potency [5]: inactive | Potency [6]: inactive | Potency [7]: inactive | Potency [8]: inactive | Potency [9]: inactive | Potency [10]: inactive | Potency [11]: inactive | Potency [12]: inactive | Potency [13]: inactive | Potency [14]: inactive | Potency [15]: inactive | Potency [16]: inactive | Potency [17]: inactive | Potency [18]: inactive | Potency [19]: inactive

C/C=C/c1ccc(OCC)c(O)c1
Potency [1]: inactive | Potency [2]: inactive | Potency [3]: inactive | Potency [4]: inactive | Potency [5]: inactive | Potency [6]: inactive | Potency [7]: inactive | Potency [8]: inactive | Potency [9]: inactive | Potency [10]: inactive | Potency [11]: inactive | Potency [12]: inactive | Potency [13]: inactive | Potency [14]: inactive | Potency [15]: inactive | Potency [16]: inactive | Potency [17]: inactive | Potency [18]: inactive | Potency [19]: inactive | Potency [20]: inactive

CCCCC(CC)COC(=O)/C=C/c1ccc(OC)cc1 (centres undefined)
Potency [1]: inactive | Potency [2]: inactive | Potency [3]: inactive | Potency [4]: inactive | Potency [5]: inactive | Potency [6]: inactive | Potency [7]: inactive | Potency [8]: inactive | Potency [9]: inactive | Potency [10]: inactive | Potency [11]: inactive | Potency [12]: inactive | Potency [13]: inactive | Potency [14]: inactive | Potency [15]: inactive | Potency [16]: inactive | Potency [17]: inactive | Potency [18]: inactive | Potency [19]: inactive | Potency [20]: inactive

C=C(C)C(=O)O
Potency [1]: inactive | Potency [2]: inactive | Potency [3]: inactive | Potency [4]: inactive | Potency [5]: inactive | Potency [6]: inactive | Potency [7]: inactive | Potency [8]: inactive | Potency [9]: inactive | Potency [10]: inactive | Potency [11]: inactive | Potency [12]: inactive | Potency [13]: inactive | Potency [14]: inactive | Potency [15]: inactive | Potency [16]: inactive | Potency [17]: inactive | Potency [18]: inactive | Potency [19]: inactive | Potency [20]: inactive

CC(=O)OCCC(C)C
Potency [1]: inactive | Potency [2]: inactive | Potency [3]: inactive | Potency [4]: inactive | Potency [5]: inactive | Potency [6]: inactive | Potency [7]: inactive | Potency [8]: inactive | Potency [9]: inactive | Potency [10]: inactive | Potency [11]: inactive | Potency [12]: inactive | Potency [13]: inactive | Potency [14]: inactive | Potency [15]: inactive | Potency [16]: inactive | Potency [17]: inactive | Potency [18]: inactive | Potency [19]: inactive | Potency [20]: inactive

O=C(O)CC(O)C(=O)O (centres undefined)
Potency [1]: inactive | Potency [2]: inactive | Potency [3]: inactive | Potency [4]: inactive | Potency [5]: inactive | Potency [6]: inactive | Potency [7]: inactive | Potency [8]: inactive | Potency [9]: inactive | Potency [10]: inactive | Potency [11]: inactive | Potency [12]: inactive | Potency [13]: inactive | Potency [14]: inactive | Potency [15]: inactive | Potency [16]: inactive | Potency [17]: inactive | Potency [18]: inactive | Potency [19]: inactive | Potency [20]: inactive
